# Calls of active or inactive are those of the source. No rule for the calls is given here.
# Tested on: Cytotoxicity
# Assay: STAT3 blockade with qPCR and toxicity readouts – cell-based, STAT1 panel, cytotoxicity, late-stage follow-up (AID 2078)
# Details: cell reporter assay; series mostly up to 55.7 µM
compound,measurement,value
c1ccc(CC2CCN(c3ncnc4sccc34)CC2)cc1,outcome,inactive

# — PubChem BioAssay AID2078 (The Scripps Research Institute Molecular Screening Center, 2009)
